Shn3 3UTR inh = reduction of Shn3 3'UTR firefly luciferase signal, primary screen, Schnurri-3 inhibitor project, cell-based, Clone20 osteoblasts, set 2; actives 0.52% (n = 360,000); Clone20 osteoblast Shn3 3'UTR firefly luciferase, 24 h; inhibition, % at 12.5 µM;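 active = mean inhibition of at least 75% with every replicate also reaching 75%; inconclusive = mean inhibition at least 75% but some replicate below; inactive = mean inhibition below 75%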
TWEAK-Fn14 inh = inhibitors of TWEAK-Fn14 signaling, primary screen, luciferase reporter cells, uHTS | inhibition, % at 10 µM | actives 2% (n = 360,000) | TWEAK-stimulated Fn14 reporter cells, luciferase luminescence, 8 h; in the data active = inhibition above about 50%
Peg3 promoter = Peg3 promoter-driven luciferase inhibitors, primary screen, cell-based, HeLa, luciferase luminescence | HeLa PEG-Prom luciferase reporter, overnight | AID 588405, 2011 | actives 1.7% (n = 360,000) | inhibition, % at 20 µM;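 active = inhibition of at least 50% at 20 µM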
LMP1 NFkB inh = EBV LMP1-driven NF-kappaB luciferase reporter inhibitors, primary screen, cell-based, luminescence, single point. inhibition, % at 12.5 µM. LMP1-induced NF-kappaB luciferase reporter cells. AID 504558, 2011. actives 0.69% (n = 350,000); in the data active = inhibition above about 41%; inconclusive = no clear call, values can overlap the other calls
TROY NFkB inh = inhibitors of TROY-driven NF-kB signaling, primary screen, Q293 LMP1-TROYcd cells, NF-kB luciferase, uHTS. Q293 LMP1-TROYcd NF-kB luciferase reporter, 4 h. inhibition, % at 10 µM. actives 0.98% (n = 360,000). AID 1347056, 2019;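 active = compounds whose plate-normalised and pattern-corrected inhibition of the luciferase reporter signal at the single screening dose is 50% or more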
MITF TRPM1 inh = inhibitors of MITF-dependent TRPM1 promoter reporter, primary screen, cell-based, SK-MEL-5, single point, luciferase. SK-MEL-5 TRPM1 promoter luciferase, 24 h. inhibition, % at 12.5 µM. actives 0.83% (n = 330,000);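 active = mean inhibition across replicates of 60% or more, whatever share of single replicates reaches that level; inconclusive = some that reach 60%, reason not given; inactive = mean inhibition across replicates below 60%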
Hits are given with their value; – = inactive; ? = inconclusive; · = no result given. The list is not random: actives were taken first. Their share in the collection is about 4.1%.

SMILES	Shn3 3UTR inh	TWEAK-Fn14 inh	Peg3 promoter	LMP1 NFkB inh	TROY NFkB inh	MITF TRPM1 inh
O=C(CSc1ccc2nnc(CCNC(=O)c3ccccc3)n2n1)NCc1ccc(F)cc1	–	–	–	–	–	–
O=C(Nc1ccc(N2CCN(C(=O)c3cccs3)CC2)cc1)c1ccco1	–	–	–	–	–	–
CC1(C)N=C(N)N=C(N)N1c1ccc(OCCCOc2ccccc2)c(Cl)c1	–	86.6	–	–	–	–
CCOC(=O)[C@@H]1[C@H]2COc3cc(OC)ccc3[C@@H]2N2C(=O)N(c3ccc(F)cc3)C(=O)[C@@]12C	–	–	–	–	–	–
CCOc1cccc(/C=N/NC(=S)Nc2ccccc2[N+](=O)[O-])c1O	–	100	–	–	90	–
CCc1ccccc1NS(=O)(=O)Cc1ccccc1	–	–	–	–	–	–
N/C(=N\OC(=O)c1cccc2ccccc12)c1ccccn1	–	–	82.7	–	–	–
COc1ccc(S(=O)(=O)N2CCC(C(=O)N(CC(C)C)C3CCS(=O)(=O)C3)CC2)cc1OC (centres undefined)	–	–	–	–	–	–
CCOc1ccc(C(=O)CCC(=O)N(CC)CC(=O)NCc2ccc(Cl)cc2)cc1	–	–	–	–	–	–
O=C(CCCN1C(=O)/C(=C/c2ccco2)SC1=S)Nc1ccccc1C(=O)O	–	–	–	–	–	–
COc1ccccc1N1CCN(C(=O)c2cc3c(C)nc4ccccc4c3o2)CC1	–	–	–	–	51	–
CN(CCc1ccccc1)C(=O)c1ccc(NC(=O)Cc2ccc(NC(=O)C3CCCN(C(=O)CCc4ccccc4)C3)cc2)cc1 (centres undefined)	–	58	–	–	–	–
COc1cc2ccc(NC(C)=O)cc2cc1OC	–	–	–	–	–	·
COc1ccccc1NC(=O)CC(c1ccc(OC(C)C)cc1)c1ccccc1OC (centres undefined)	–	–	–	54	–	–
COc1ccc(C2=Nn3c(nnc3-c3ccccc3Cl)SC2)cc1OC1CCCC1	–	–	–	–	53	–
CN1CCN(C2Cc3ccccc3Sc3ccc(Cl)cc32)CC1 (centres undefined)	–	–	–	–	–	–
Cc1cccc(C)c1NC(=O)CN(C)C(=O)Cc1cccc(C(F)(F)F)c1	–	55	–	–	–	–
CCCn1c(=O)cc(N)n(-c2ccc(OC(F)(F)F)cc2)c1=O	–	–	–	–	–	–
Cc1cccc(Nc2ncnc3ccc(Br)cc23)c1	–	62	–	–	–	–
CC(=O)c1ccc(N2CCC(c3cc(-c4ccc(Cl)cc4)n[nH]3)CC2)c([N+](=O)[O-])c1	?	62	–	–	–	–
COC(=O)C/C=C/N(Cc1ccccc1OC)S(=O)(=O)CCl	–	–	–	–	–	–
Cc1cccc(C(=O)OC(C)C(=O)Nc2ccc(S(=O)(=O)Nc3ncccn3)cc2)c1C (centres undefined)	–	–	–	–	–	–
COc1ccc(NS(=O)(=O)c2ccc3c(c2)NC(=O)C(C)S3)cc1 (centres undefined)	–	–	–	–	–	–
CC(=O)c1c(C)[nH]c(C(=O)OCC(=O)Nc2ccc(C)cc2[N+](=O)[O-])c1C	–	63	–	–	–	–
CCCCCCCCCC[n+]1cccc2c3ccccc3ccc21	–	73.0	75.0	–	51.2	101.1
SMILES	Shn3 3UTR inh	TWEAK-Fn14 inh	Peg3 promoter	LMP1 NFkB inh	TROY NFkB inh	MITF TRPM1 inh
CCOC(=O)C1=C(c2ccccc2)NC(=O)NC1c1ccc(O)c(Cl)c1 (centres undefined)	–	73	–	–	–	–
Cc1ccc2nc(NC(=O)c3cccs3)sc2c1	–	78.5	–	–	–	–
O=C(CN1C(=O)/C(=C/c2ccccc2F)Sc2ccccc21)NCCCN1CCOCC1	–	–	–	–	–	–
CC(=O)N1c2ccc(S(=O)(=O)N3CCC(C(=O)Nc4cccc(Cl)c4)CC3)cc2CC1C (centres undefined)	89.1	–	–	–	–	–
O=C(CSc1n[nH]c(=O)n1C1CC1)Nc1cc(Cl)ccc1Oc1ccccc1	–	–	50	–	–	–
O=[N+]([O-])c1ccccc1NC(=S)N/N=C/c1ccc(O)c(O)c1	–	66	–	–	66	–
Cc1nn(C)cc1CN(C)S(=O)(=O)c1cccc([N+](=O)[O-])c1	–	–	–	–	–	–
OC(c1ccccc1)C(O)c1ccccc1 (centres undefined)	–	–	–	·	–	·
Cc1cc(C(=O)COC(=O)c2cccc(NS(C)(=O)=O)c2)c(C)n1CC1CCCO1 (centres undefined)	–	92	–	?	76	–
O=C(C=Cc1ccccc1O)c1ccccc1O	–	62	–	–	–	–
Cc1ccc(NC(=O)Cn2nc(C)c3ccccc3c2=O)cc1F	–	–	–	44.1	–	–
COc1cc(/C=C/C(=O)c2ccc3c(c2)OCCO3)cc(OC)c1OC	–	67	–	–	–	–
Cc1cc(F)ccc1-c1cc(C(=O)NC2CCCCC2)[nH]n1	–	–	–	·	–	·
C=CCSc1nc2ccccc2n1C(=O)/C=C/c1ccc(OC)c(OC)c1	98	98	104	–	–	–
CCN1CCN(c2nc(Nc3ccc(NC(C)=O)cc3)nc(Nc3ccc(NC(C)=O)cc3)n2)CC1	–	–	–	–	63	–
Cc1ccc(OC(F)F)c(NC(=O)Nc2cccc(C(F)(F)F)c2)c1	–	75	–	–	–	–
O=[N+]([O-])CC(c1ccc(F)cc1)c1c[nH]c2ccccc12 (centres undefined)	–	–	55	–	–	–
Cc1ccc2c(=O)n3c(nc2c1)C(Cc1ccc(O)cc1)NC(=O)c1cc2ccccc2cc1-3 (centres undefined)	–	–	62	–	–	·
Cc1ccc(CN(C(=O)COc2ccc(C)c(C)c2)C2CCS(=O)(=O)C2)o1 (centres undefined)	–	–	–	–	–	–
Nc1ccc(Oc2ccccc2F)nc1	·	–	–	–	–	–
Cc1c(C(=O)O/N=C(\N)c2ccccn2)cccc1[N+](=O)[O-]	–	67.0	–	–	–	–
CCCCCCCn1c(C)nnc1-c1cnn(C)c1N	–	–	–	–	–	–
CC(OC(=O)c1ccccc1Oc1ccccc1)C(=O)NC1CC1 (centres undefined)	–	–	–	–	59	–
N=c1c(C(=O)NC2CCCCC2)cc2c(=O)n3ccccc3nc2n1Cc1ccccc1	–	–	–	–	–	–

Screening results (PubChem)
